Nrf2 ARE act: Nrf2 pathway activation. AID 624171. AREc32 ARE-luciferase reporter (MCF7-derived line), luminescence, 24 h. 0.31% of 410,000 active. Potency, µM (titrated, usually from 46.1 µM), for inactives: at the top dose activation, hits mostly activators; also: % of control where 0% means no effect; nearly all actives have a fitted effect of over 65% in size
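ARE activation measured as luciferase luminescence (Steady-Glo, 30 min RT) in AREc32_Fluc cells after 24 hr compound exposure at 37 deg C, 5% CO2; cells seeded overnight at 1000/well in OPTI-MEM, 5% FBS.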
ELG1 repair inh: inhibitors of ELG1-dependent DNA repair in HEK293T cells. 2.3% of 330,000 active. Potency, µM (titrated, usually from 46.1 µM), without a hit: top-dose activity change, negative = inhibition, hits mostly inhibitors. HEK293T ELG1-luciferase reporter, luminescence, 16 h; DNA damage induced by 5-fluorouridine; also: % is scaled to controls: 0 for no effect and ±100 for the full control effect; nearly all actives have a fitted effect of over 55% in size
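5-Fluorouridine DNA damage + compound/DMSO, 2,000 cells/well, 16 h, 37 °C/5% CO2. ONE-Glo, 30 min RT, luminescence. Readout = decrease in reporter signal.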
Nrf2 block: blocks Nrf2 signaling. Potency, µM (series often up to 46 µM), for inactives: at the top dose activity change, negative = inhibition, actives largely listed as inhibitors. AID 504444. 2.1% of 360,000 active. A549 ARE-Fluc reporter, luciferase luminescence, 18-24 h; also: % is scaled to controls: 0 for no effect and ±100 for the full control effect; nearly all actives have a fitted effect of over 60% in size
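Nrf2 activity is the BugLite luminescence, read 15 min after reagent at room temperature, following CellTiter-Fluor cytotoxicity readout (30 min, 37C). Compound titrations were applied for 18-24 h to 5000 A549 ARE_Fluc cells/well in 5% FBS OPTI-MEM.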
A549 viability: counter-screen for Nrf2 inhibitors: cytotoxicity in A549 cells; Potency, µM (doses to about 46 µM), without a hit: top-dose activity change, negative = cytotoxicity, most hits filed as inhibitors; A549 ARE-Fluc cells, CellTiter-Fluor viability, 18-24 h; 0.16% of 390,000 active; also: % is scaled to controls: 0 for no effect and ±100 for the full control effect
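Cytotoxicity counterscreen: CellTiter-Fluor fluorescence was measured in A549 ARE_Fluc cells after 18-24 h of compound exposure in a concentration series. The subsequent BugLite luminescent read reports ARE-luciferase activity.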
Numbers without * were called inactive; ? = inconclusive; nt = no result given; ! = a repeat was not active. Compounds with a hit are over-represented: about 3.7% of the library has one in this group of screens. Calls follow the shape of the dose curve; as a rule, active = well fitted curve in the direction sought with a large enough effect; inconclusive = small, poorly fitted or top-dose-only effect, or another doubt; inactive = no such curve, though single readings can be large; an effect the other way counts as inactive or inconclusive. Potency is read from the fitted curve at half-maximal effect.

SMILES | Nrf2 ARE act | ELG1 repair inh | Nrf2 block | A549 viability
O=C(C1=C[C@@H](c2ccccc2)C[C@@H](OCc2ccc(CO)cc2)O1)N1CCN(Cc2ccc3c(c2)OCO3)CC1 | -2% | 15µM* | -17% | -15%
COc1ncnc2c1ncn2CCCN(C)Cc1ccco1 | 1% | nt | nt | nt
CCSc1nnc(NC(=O)CSc2nc3c(c(=O)n2CC)SC(C)C3)s1 (stereo not given) | 0% | ? | 18µM* | -14%
Cc1cccc(C)c1NC(=O)CCCSc1nnc(-c2ccc(Cl)cc2)n1-c1ccccc1 | 4% | 21µM* | ? | -16%
CCOc1ccc(S(=O)(=O)Nc2nc3ccccc3nc2Cl)cc1 | 2% | -15% | ? | 0%
Cc1cccc(C2=NC(C(F)(F)F)(C(F)(F)F)c3c(n(-c4ccc(F)cc4)c(=O)[nH]c3=O)N2)c1 | 2% | 9.2µM* | -22% | -4%
COc1ccc(S(=O)(=O)Cc2ccc(C(=O)N3CCN(c4cccc(C)c4C)CC3)o2)cc1 | -2% | 16µM* | ? | 1%
COc1ccc(-c2noc(CCC(=O)NCCc3cccc(C)c3)n2)cc1 | -1% | ? | 23µM* | -9%
CC(C)(C)c1ccc(C2=NC(C)(C)N(CC(=O)Nc3ccc(F)c(F)c3)C2=O)cc1 | 6% | nt | -28% | -15%
CCCCCOc1ccc(C(=O)CCN2CCOCC2)cc1 | 20µM* | ? | ? | -6%
CC(C)(C)C1CCc2c(sc(NC(=O)CCC(=O)O)c2C(=O)Nc2ccccc2C(F)(F)F)C1 (stereo not given) | 1% | nt | 18µM* | ?
COC(=O)c1ccc(C(NC(=O)OCc2ccccc2)/C(F)=C/[C@@H](C)C(=O)NCc2ccc(-c3ccccc3)cc2)cc1 (stereo not given in full) | 1% | 25% | 13% | 1%
Cc1cc(C)n(CCNC(=O)c2cc(COc3ccc4ncccc4c3)on2)n1 | 0% | ? | ? | 2%
O=c1[nH]nc(Sc2ncnc3sccc23)n1CCc1ccccc1 | ? | ? | 15µM* | -5%
COc1cc(NC(=O)Cn2ccn(Cc3ccccc3OC)c(=O)c2=O)cc(OC)c1 | 0% | nt | 8% | -9%
COc1cc(-c2nc(C(=O)NC3CCCCC3)cc3c2[nH]c2ccccc23)cc(OC)c1OC | 6% | 5.8µM* | 9.2µM* | -8%
CN(C(=S)Nc1ccc(F)cc1)C(c1ccccc1)c1ccccc1 | 0% | ? | ? | -28%
COc1ccc(CNC(=O)CN2CCN(S(=O)(=O)c3c(C)c(C)cc(C)c3C)CC2)cc1OC | 0% | 7.3µM* | ? | -2%
COc1cc(NC(=O)COc2cc(O)c3c(c2)OC(C)(C)CC3=O)cc(OC)c1OC | 3% | 10µM* | ? | -3%
Cn1cc(-c2cc3n(n2)CCC(=O)N3CC(=O)NCc2ccccc2)c2ccccc21 | 0% | nt | nt | 3%
Cc1cnc(NC(=O)C2CC=CCC2)s1 (stereo not given) | 5% | ? | 6% | 2%
C=C1SC(Nc2c(C)cc(C)cc2C)=NC12CCCCC2 | 4% | 23µM* | ? | ?
O=C(CN(Cc1ccco1)C(=O)c1cccc(F)c1)Nc1ccccc1C(F)(F)F | 1% | -3% | 11% | 9%
O=C(Nc1ccc(Cl)cc1)N1CCN(c2ccc3nnc(-c4ccc(F)cc4)n3n2)CC1 | 3% | 4.6µM* | 21µM* | ?
CCOC1(c2ccccc2)CC1C(=O)N/N=C/c1cccc([N+](=O)[O-])c1 (stereo not given) | 9% | -18% | 18µM* | -8%
SMILES | Nrf2 ARE act | ELG1 repair inh | Nrf2 block | A549 viability
N#Cc1c(-c2ccccc2)nc(-c2ccccc2)nc1N1CCOCC1 | 0% | 15µM* | 7% | 5%
Cc1occc1C(=O)N(C)Cc1nc(-c2ccc(Cl)cc2)no1 | 4% | ? | 21µM* | ?
Cc1nn(C)c(C)c1CNC(=O)c1nn2c(c1Cl)NC(c1cccs1)CC2C(F)(F)F (stereo not given) | 3% | ? | 16µM* | -12%
CCCS(=O)(=O)N1CCC(N2CCN(Cc3ccc(F)cc3)C(=O)C2=O)CC1 | -1% | nt | nt | -3%
N#C/C(=C/c1ccc(N2CCCCCC2)o1)c1ccc(Cl)cc1 | 11µM* | ? | -7% | ?
Cc1cc(N2CCCC2)ccc1NC(=O)COc1cccc(C(F)(F)F)c1 | -1% | ? | 5.8µM* | -20%
COc1ccc(/C=N/NC(=O)c2cccnc2)cc1COc1ccc([N+](=O)[O-])c(C)c1 | 6% | 15µM* | ? | ?
O=C(CNC(=O)c1ccncc1)OC(C(=O)Nc1cc(C(F)(F)F)ccc1Cl)c1ccccc1 (stereo not given) | nt | nt | ? | 16%
COc1ccc(C2CC(c3ccccc3)=NN2C(=O)CN2CCN(Cc3ccccc3)CC2)cc1 (stereo not given) | 0% | 18µM* | -19% | ?
Cc1cc(NC(=O)c2ccccc2C)n(-c2cccc(F)c2)n1 | -2% | -2% | ? | 2%
CCOC(=O)N1CCN(C(=O)COc2cccc3c2CCN(Cc2ccc(F)cc2)C3=O)CC1 | 0% | 21µM* | ? | -3%
Cc1c(C(=O)OCC(=O)c2c(N)n(CC(C)C)c(=O)n(C)c2=O)oc2ccccc12 | 1% | 10µM* | ? | -1%
Cc1ccc(C(=O)NNc2ncnc3c2cnn3C)cc1 | -1% | 19% | 10% | -7%
CC(=O)c1ccc(NC(=O)COc2ccccc2-c2nc(C)no2)cc1 | 3% | nt | ? | -1%
COc1ccc(C(=O)/C=C/C(=O)N(Cc2ccc(F)cc2)C(C(=O)NC2CCCCC2)c2ccncc2)c(O)c1 (stereo not given) | 10% | 18µM* | 5% | -12%
O=C(c1ccncc1)N1CCCC(N2CCN(c3cccc(C(F)(F)F)c3)CC2)C1 (stereo not given) | 0% | 17% | ? | 4%
O=C(CCl)N1CCN(S(=O)(=O)Cc2ccccc2)CC1 | -1% | 9.2µM* | -10% | 0%
O=C(OCC1OC(n2cnc3c(N(C(=O)c4ccccc4)C(=O)c4ccccc4)ncnc32)C(O)C1F)c1ccccc1 (stereo not given) | 7% | -17% | 16µM* | ?
Cc1ccc(CNc2nc(-c3cccnc3)nc3ccccc23)cc1 | 3% | ? | ? | ?
Cc1oc2c(c1C(=O)NCc1cccnc1)C(=O)c1ccccc1C2=O | -5% | 1.6µM* | 5.2µM* | 2.6µM*
Cc1ccc(-c2cc(C(=O)N/N=C/C(Br)=C/c3ccccc3)n[nH]2)o1 | 20µM* | -27% | ? | -1%
CCOC(=O)c1cc(-c2nnc(-c3ccc(Oc4ccccc4)cc3)o2)c(C)nc1C | -1% | 23µM* | 14% | 0%
CCOc1ccccc1NC(=O)CSc1n[nH]c(=O)n1-c1ccccc1 | 0% | nt | ? | 2%
CCOC(=O)Cc1nn(Cc2nc(-c3ccc(C#N)cc3)cs2)c(=O)c2ccccc12 | 2% | 10µM* | ? | -6%
CCCCS(=O)(=O)/C=C\C1C2C=CC(C2)C1S(=O)(=O)CCCC (stereo not given) | 0% | -4% | 3% | -11%

Screening results deposited in PubChem BioAssay by National Center for Advancing Translational Sciences (NCATS).
